Source: PubChem BioAssay AID686978 (National Center for Advancing Translational Sciences (NCATS), 2013)
Several values for one entry are separate records, joined by “and”; a condition that tells them apart may be missing. Identical values can stand only once. Out of some 420,000 compounds screened, about 64,000 (15%) were called active. Not shown: some 27% with an inconclusive outcome. The call rests on the fitted dose curve; in most records, active means well fitted inhibition curve with a large enough effect; inconclusive means small, poorly fitted or top-dose-only effect; inactive means flat fitted curve, though single readings scatter. A selection follows. Some compounds were tested as several samples or in several runs, with calls that do not always agree.

Experiment: qHTS for Inhibitors of human tyrosyl-DNA phosphodiesterase 1 (TDP1): qHTS in cells in absence of CPT; further: nearly all actives have a fitted effect of over 55% in size
Settings: DT40 Tdp1-/- hTDP1 cells, no CPT, ATP luminescence, 48 h; activity change, negative = growth inhibition: at 46.2 µM (top of the series)
Summary of the method: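 Seeded 400 DT40-hTDP1 cells/well (vehicle DMSO, no 20 nM CPT); pinned compounds; ≥48 hr at 37 °C; CellTiter-Glo luminescence as viability measure.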
On the % scale 0 is the no-effect control and ±100 the full control effect; potency means the concentration at half of the fitted maximal effect.

Row | SMILES | activity change, negative = growth inhibition | Potency
1 | Cc1cc(-n2nc(C)cc2C)n2nc(C)c(-c3ccccc3)c2n1 | -1.3% (inactive) | –
2 | CCn1nnnc1SCC(=O)Nc1ccc(N(C)C)cc1 | -2.75% (inactive) | –
3 | COCCN1C(=O)N[C@@H](CCc2ccccc2)[C@H](C(C)=O)[C@H]1C | -9.51% (inactive) | –
4 | CCc1nnc(NC(=O)CCC(=O)O)s1 | 4.49% (inactive) | –
5 | COCCNc1nc(N)c([N+](=O)[O-])c(N2CCCCCC2)n1 | -19.5% (inactive) | –
6 | O=C(CCl)N(Cc1cccc([N+](=O)[O-])c1)c1cccc(Cl)c1 | – | 4.11 µM (active)
7 | COc1cc(OC)cc(C(=O)NCC(=O)OCc2csc(-c3ccccc3)n2)c1 | – | 23.1 µM (active)
8 | O=S(=O)(NCc1ccccn1)c1ccc(F)cc1 | -2.5% (inactive) | –
9 | CCCc1nn2c(=O)cc(CSCC(=O)Nc3cccc(C)c3)nc2s1 | 18.6% (inactive) | –
10 | Cc1nnc(NC(=O)c2ccc3nccnc3c2)s1 | -30% (inactive) | –
11 | CC(=O)N1CCc2c(sc(NC(=O)CCS(=O)(=O)c3ccccc3)c2C#N)C1 | – | 14.6 µM (active)
12 | CCn1ccnc1CN(C)C(=O)c1cc(COc2ccc(Cl)cc2OC)on1 | -27% (inactive) | –
13 | CCOc1ccc2nc(N(CCN(C)C)C(=O)c3ccc4ccccc4c3)sc2c1 | -5.15% (inactive) | –
14 | CC(C)(C)Oc1ncc(Br)c(OC(C)(C)C)n1 | -2.08% (inactive) | –
15 | C=CCn1c(COc2ccccc2)nnc1SCC(=O)NCC(=O)OCC | -27.1% (inactive) | –
16 | COCCn1c(=O)c(-c2ccc(OC)cc2)nc2cnc(Oc3cccc(Cl)c3)nc21 | -9.79% (inactive) | –
17 | COc1ccc(S(=O)(=O)NCC(=O)NCc2cc(=O)n(C)c(=O)n2C)cc1F | 6.72% (inactive) | –
18 | CCOc1ccc(NC(=O)CN(C)C(=O)Cn2c(=O)cnc3ccccc32)cc1OCC | -27.1% (inactive) | –
19 | CC(=O)N1CCN(C(=O)c2cccc(S(=O)(=O)Nc3ccc(C)cc3)c2)CC1 | -4.18% (inactive) | –
20 | Cc1c(S(=O)(=O)N2CC(C)CC(C)C2)c(=O)n(C)c(=O)n1C (configuration not stated) | 6.33% (inactive) | –
21 | CCCCc1nc2c(=O)[nH]c3ccccc3c2o1 | -13.7% (inactive) | –
22 | CC1CC(=O)Nc2ccccc2N1S(=O)(=O)c1cccs1 (configuration not stated) | -2.79% (inactive) | –
23 | O=C(c1ccco1)N1CCC2(CC1)CN(c1ncccn1)C2 | -12.3% (inactive) | –
24 | O=C(CCC1CCCN(C(=O)c2ccc(F)c(F)c2)C1)N1CCN(c2ccccn2)CC1 (configuration not stated) | – | 18.4 µM (active)
25 | CCC1CCCCN1CCCNC(=O)C1CCC(Cn2c(=O)[nH]c3ccccc3c2=O)CC1 (configuration not stated) | 4.53% (inactive) | –
26 | COc1ccc(C(C)(NC(C)=O)c2nc(-c3ccc(S(C)(=O)=O)cc3)cs2)cc1 (configuration not stated) | -20.1% (inactive) | –

Row | SMILES | activity change, negative = growth inhibition | Potency
27 | CCCc1nnc(NC(=O)CCC(=O)NC2CC2)s1 | 6.31% (inactive) | –
28 | CSCCC(NS(=O)(=O)c1ccc(C)cc1)C(=O)N1CCCC1 (configuration not stated) | -3.98% (inactive) | –
29 | Cc1ccc(S(=O)(=O)N2CCCCC2)cc1NC(=O)CCNC(=O)c1ccccc1 | -24.2% (inactive) | –
30 | CCCCNC(=O)CSc1nnc(-c2ccco2)n1C | -13.5% (inactive) | –
31 | O=[N+]([O-])c1cccc(S(=O)(=O)N2CCCCCC2)c1 | -29.9% (inactive) | –
32 | CCOC(=O)N1CCC(=NNC(N)=O)CC1 | -10.4% (inactive) | –
33 | O=C(COc1ccc(Cl)cc1)Nc1ccc2oc(=O)ccc2c1 | -12.1% (inactive) | –
34 | Cc1ccc(C(=O)c2ccc(N3CCN(C)CC3)c([N+](=O)[O-])c2)cc1 | – | 23.1 µM (active)
35 | Cc1ccc(C)c(OCC(=O)Nc2sc3c(c2C#N)CCCC3)c1C | – | 9.2 µM (active)
36 | O=C(CSc1ccccc1F)NC1CCS(=O)(=O)C1 (configuration not stated) | 4.81% (inactive) | –
37 | COc1ccc(F)cc1S(=O)(=O)Nc1ccc2c(c1)OCO2 | -6.78% (inactive) | –
38 | O=C(NC(=S)Nc1ccc(NC(=O)c2cccs2)cc1)c1ccc([N+](=O)[O-])cc1 | 2.62% (inactive) | –
39 | NS(=O)(=O)c1ccc(NC(=O)/C=C/c2ccccc2Cl)cc1 | -8.85% (inactive) | –
40 | CS(=O)(=O)N1CCC[C@@]2(CCN(c3ccncc3)C2)C1 | 1.43% (inactive) | –
41 | CCOc1cc2[nH]c(=S)n(Cc3ccc(C(=O)N4CCN(C)CC4)cc3)c(=O)c2cc1OCC | – | 16.4 µM (active)
42 | Cc1ccccc1-c1nc(CS(=O)(=O)CC(=O)NC(C)c2ccccc2)c(C)o1 (configuration not stated) | – | inactive and 16.4 µM (active)
43 | O=C(CSCc1c(Cl)cccc1Cl)NN1C(=O)c2ccccc2C1=O | -2.81% (inactive) | –
44 | Cc1ccc2nc(S(=O)(=O)O)[nH]c2c1 | 4.87% (inactive) | –
45 | COc1ccccc1OCCOc1ccc(/C=N/n2cnnc2)cc1 | -6.26% (inactive) | –
46 | O=C(CCN1C(=O)c2ccccc2C1=O)Nc1ccncc1 | -9.9% (inactive) | –
47 | CCOc1ccccc1NC(=O)NC1CCCCCCC1 | 7.99% (inactive) | –
48 | CC(CC(=O)O)C(=O)c1ccc(Cl)c([N+](=O)[O-])c1 (configuration not stated) | -3.74% (inactive) | –
49 | NC(=O)C1CCN(C(=O)c2ccc(-c3ccccc3)cc2)CC1 | -2.77% (inactive) | –
50 | c1ccc(CNc2ncncc2-c2cccnc2)cc1 | -3.74% (inactive) | –
51 | O=C(COC(=O)c1ccc[nH]c1=O)Nc1ccc2c(c1)OC(F)(F)O2 | 7.51% (inactive) | –
52 | CC(=O)N1CCCc2cc(S(=O)(=O)N3CCC(C(=O)NC4CCCCC4)CC3)ccc21 | -0.0784% (inactive) | –
